Only a selection was taken, and hits are over-represented in it overall.
Shiga toxin inh – Shiga toxin inhibition; inhibition, % at 38.7 µM; hit rate 9.2% among 290,000; Vero cells, Shiga toxin protein synthesis inhibition reporter; AID 2315; in the data active means inhibition mostly above about 28%, no sharp cut-off; inactive means mostly below about 43%; further: 0% is about no effect
RE007 growth inh – less growth of the S. pombe RE007 Vpr strain; S. pombe RE007 Vpr strain, BacTiter-Glo ATP luminescence, 24 h; Potency, µM (series often up to 92.2 µM), without a hit: top-dose activity change, negative = less growth, most hits filed as inhibitors; hit rate 0.21% among 360,000; AID 651644; active means well fitted falling curve with a large enough effect; further: potency means the concentration at half of the fitted maximal effect; on the % scale 0 is the no-effect control and ±100 the full control effect; nearly all actives have a fitted effect of over 50% in size
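Fission yeast strain RE007, carrying one chromosomally integrated HIV-1 vpr copy, was seeded at OD 0.01 in PMG+AL medium with 23 nL pinned compound. After 24 h at 30 °C and 99% humidity, viability was read by BacTiter-Glo luminescence.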
Giardia FBPA inh – inhibitors of Giardia lamblia fructose-1,6-bisphosphate aldolase. purified Giardia FBPA. A8B2U2. Potency, µM (titrated, usually from 59.6 µM), without a hit: at the top dose activity, negative = inhibition, actives largely listed as inhibitors. AID 2451. hit rate 0.71% among 290,000; further: potency means the concentration at half of the fitted maximal effect; on the % scale 0 is the no-effect control and ±100 the full control effect; nearly all actives have a fitted effect of over 55% in size
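40 nM FBPA preincubated 10 min at RT with compound (up to 57.5 uM final), then substrate plus GAPDH/TPI/NAD/arsenate coupling and diaphorase/resazurin added. Fluorescence read after 20 min at RT, 525/598 nm.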
TbPYK inhibitor – inhibitors of Trypanosoma brucei pyruvate kinase. hit rate 0.12% among 410,000. Q57TT1. TbPYK enzyme, Kinase-Glo Plus ATP luminescence, 45 min. AID 624173. Potency, µM (top dose mostly 76.8 µM), for the others: at the top dose activity, negative = inhibition, actives largely listed as inhibitors; further: potency means the concentration at half of the fitted maximal effect; on the % scale 0 is the no-effect control and ±100 the full control effect; nearly all actives have a fitted effect of over 50% in size
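In this concentration-response screen, enzyme-free wells defined baseline while DMSO plates tracked drift. Each reaction combined TbPYK, substrate, compound and 130 uM ADP for 45 min at room temperature. Kinase-Glo Plus luminescence gave the signal.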
Cycloheximide cs – counter-screen for Shiga toxin inhibitors: cycloheximide protein synthesis inhibition; cell reporter, cycloheximide protein synthesis inhibition counterscreen; max response, %; hit rate 12% among 300,000; in the data active means max response mostly above about 13%, no sharp cut-off; inactive means mostly below about 14%; further: read at 38.3 µM for the half of the compounds with a filed dose; 0% is about no effect
LmPK inh – LmPK (Leishmania mexicana) enzyme inhibition. Q27686. Potency, µM (series often up to 57.5 µM), for inactives: at the top dose activity change, negative = inhibition, most hits filed as inhibitors. hit rate 0.37% among 290,000. purified LmPK, Kinase-Glo ATP luminescence, 1 h; further: potency means the concentration at half of the fitted maximal effect; on the % scale 0 is the no-effect control and ±100 the full control effect
Target sequence (Q27686 whole entry, looked up): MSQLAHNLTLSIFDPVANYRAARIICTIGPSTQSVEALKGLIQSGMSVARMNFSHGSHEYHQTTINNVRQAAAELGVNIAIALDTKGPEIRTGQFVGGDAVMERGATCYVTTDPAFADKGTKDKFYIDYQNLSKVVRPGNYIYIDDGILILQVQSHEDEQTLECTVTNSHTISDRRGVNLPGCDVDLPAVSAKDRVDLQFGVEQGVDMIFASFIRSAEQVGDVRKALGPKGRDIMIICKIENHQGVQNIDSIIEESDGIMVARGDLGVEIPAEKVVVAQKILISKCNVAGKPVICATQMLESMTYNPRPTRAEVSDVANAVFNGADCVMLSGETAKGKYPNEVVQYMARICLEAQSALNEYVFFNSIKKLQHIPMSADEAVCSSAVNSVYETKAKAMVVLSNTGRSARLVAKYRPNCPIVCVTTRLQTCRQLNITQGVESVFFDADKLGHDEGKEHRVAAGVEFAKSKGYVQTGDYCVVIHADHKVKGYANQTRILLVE
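Pyruvate kinase activity monitored as ATP production (luciferase luminescence). Conditions: 0.1 nM enzyme, 0.5 mM PEP, 0.1 mM ADP, 1 h, RT; normalized against uninhibited and no-enzyme wells.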
Active calls of the source: *; ? = inconclusive; . = no result given. Unless noted, the call rests on the fitted dose curve; in most records, active means well fitted curve in the direction sought with a large enough effect; inconclusive means small, poorly fitted or top-dose-only effect, or another doubt; inactive means no such curve, though single readings can be large; an effect the other way counts as inactive or inconclusive.

SMILES | Shiga toxin inh | RE007 growth inh | Giardia FBPA inh | TbPYK inhibitor | Cycloheximide cs | LmPK inh
Cc1ccc(/C=C2/SC(=S)N(CCC(=O)N3CCN(C)CC3)C2=O)cc1 | 8 | -1% | -2% | 4% | -3 | -3%
Cc1cc(C)c(NC(=O)C2CC3CCC2C3)c(C)c1 (configuration not stated) | 33 | 3% | -3% | 1% | 15* | 3%
O=C(Nc1nc2ccc(Cl)cc2s1)C1CC1 | . | -12% | . | 1% | . | .
Cc1ccccc1Nc1cc(C(=O)NCc2cccs2)c2ccccc2n1 | . | . | . | 1% | . | .
CC(C)Cc1nnc(NC(=O)C2CCCC2)s1 | 44 | 9% | -4% | 1% | 24* | -3%
CC(C)(C)NC(=O)NC(=O)COC(=O)c1c(F)cccc1Cl | 109* | -1% | 0% | 2% | 36* | -1%
CCOC(=O)Cc1nc2cc(Cl)ccc2o1 | -6 | -6% | 0% | -4% | -1 | 0%
CCSc1nc2ccccc2c(OCc2ccccc2Cl)c1C(=O)OC | . | . | . | 1% | . | .
Cc1ccc2[nH]c3c(=O)n(CC(=O)Nc4ccc(Br)cc4C)ncc3c2c1 | . | . | . | 5% | . | .
CCOc1ccc2nc(N(Cc3cccnc3)C(=O)c3ccc4c(c3)OCCO4)sc2c1 | . | . | . | 8% | . | .
O=C(Cc1ccc(Br)cc1)NCc1ccccc1 | 22 | -21% | 14% | -16% | 19* | -2%
CC1CCc2c(sc(NC(=O)CCCOc3ccc(C(C)(C)C)cc3)c2C(N)=O)C1 (configuration not stated) | . | . | . | -2% | . | .
CCCCC/C=C\C[C@@H]1O[C@H]1/C=C/C(O)C/C=C\CCCC(=O)O (some centres not stated) | . | . | 4% | . | . | .
N/C(=N\OC(=O)c1ccc(Cl)cc1Cl)c1ccccn1 | -20 | -24% | -2% | -32% | -8 | 7.1µM*
Cn1c(NN)nc2sc3c(c2c1=O)CC(C)(C)OC3 | 16 | -2% | -6% | 3% | -3 | -3%
CC(=O)Nc1ccc(C(=O)Nc2ccc(S(=O)(=O)N3CCOCC3)cc2)cc1 | 27 | -13% | 9% | -5% | 16* | -6%
O=C(Nc1nc2ccc(Cl)cc2s1)C1CCCO1 (configuration not stated) | 106* | -21% | 4% | 2% | 43* | 2%
COc1ccc(-c2cc(C(=O)N/N=C(\C)c3cccnc3)c3ccccc3n2)cc1 | 53 | 1% | 3% | 9% | 12* | -2%
O=C(CCNc1ccc(F)cc1)c1cccc([N+](=O)[O-])c1 | -5 | 18µM* | 18% | -6% | 12 | 6%
CCS(=O)(=O)c1ccccc1C(=O)Nc1ccc(-c2nc3ccccc3s2)cc1 | . | . | . | 0% | . | .
CC1CCCN(C(=O)CSc2nnc(-c3cccs3)o2)C1 (configuration not stated) | 64* | -3% | . | -2% | 39* | 0%
Cc1csc(NC(=O)C2CCCC2)n1 | 33 | -17% | -12% | 1% | 28* | -10%
O=C(Nc1nc2ccc([N+](=O)[O-])cc2s1)C1CCCO1 (configuration not stated) | 112* | 2% | 1% | -2% | 37* | -5%
Cc1nc2ccn(Cc3ccco3)c(=O)c2cc1C(=O)NCc1ccc(Cl)cc1 | . | . | . | 0% | . | .
COc1ccc(-c2noc(CCC(=O)Nc3cccc(C)c3)n2)cc1 | 100* | -4% | 8% | -27% | 27* | -2%
SMILES | Shiga toxin inh | RE007 growth inh | Giardia FBPA inh | TbPYK inhibitor | Cycloheximide cs | LmPK inh
CCOc1ccc(NC(=O)CSc2ncn[nH]2)cc1 | 11 | 0% | . | -2% | 18* | -13%
O=C(N/N=C/c1cccc(Oc2ccccc2)c1)c1ccc(O)cc1O | 34 | -2% | 1% | 4% | 30 | 3%
COc1ccc(S(=O)(=O)NCC(c2ccc(N(C)C)cc2)N2CCc3ccccc32)cc1F (configuration not stated) | . | . | . | -8% | . | .
Cc1ccccc1NC(=O)CSc1nnc(-c2ccccn2)o1 | -4 | -9% | 0% | 2% | -5 | -6%
CC(Sc1nnc(NC2CC2)s1)C(=O)Nc1ccc(N2CCOCC2)cc1 (configuration not stated) | . | 1% | . | -10% | . | .
Cc1cccc(C(=O)Nc2cccc(NC(=O)c3ccccc3)c2)c1 | 12 | 2% | -4% | 0% | 9 | 1%
Cn1nc(C(=O)Nc2ccc3c(c2)OCCO3)cc1C(=O)O | 19 | ? | 0% | -12% | 20* | ?
Cc1ccc(NCc2ccc(O)c3ncccc23)cc1C | 54* | -27% | -6% | -6% | 36* | -18%
Cc1ccc(NC(=O)c2c(C)oc3nc(C)nc(N4CCCC4)c23)c(C)c1 | . | . | . | -3% | . | .
CCOc1cccc(C(=O)Nc2nnc(-c3ccco3)s2)c1 | 92* | -7% | -25% | -13% | 31* | -6%
